# Assay outcomes as filed in PubChem BioAssay.
# CRFBP-R2 agonist – agonists of CRF-BP/CRF-R2 complex, primary screen, cell-based, HEK293, calcium dye fluorescence, uHTS. 350,000 compounds, 0.46% hits. calcium dye fluorescence (FLIPR); percent of saturating CRF peptide response. activation, % at 13.2 µM. CRF-binding protein / CRF receptor 2 complex (human);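 active = activation of at least 50%, plus an integration ratio under a set limit after plate pattern correction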
# NR3A LBD binder – binders of NR3A ligand-binding domain, primary screen, biophysical, differential scanning fluorimetry, uHTS; NR3A LBD differential scanning fluorimetry, Tm shift; 0% = protein alone, 100% = glycine-bound protein; Tm shift relative to glycine control, % at 25 µM; 340,000 compounds, 2.5% hits; AID 1259313, 2017;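 active = melting temperature shift of at least 10% of the positive control shift, at one fixed dose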
# TMEM16A inh – TMEM16A chloride channel inhibitors, primary screen, cell-based, HTS. HEK293 TMEM16A/YFP iodide influx fluorescence, ionomycin. 310,000 compounds, 1.2% hits. normalized B-score (activity score, 25-100; higher = stronger inhibition) at 10 µM. AID 588511, 2011;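 active = ratio plate-corrected score three or more library SD toward inhibition, starting fluorescence score within five deviations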;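 note: score derived from kinetic fluorescence span divided by baseline fluorescence per well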
# CRFBP-R2 block – antagonists of CRF-BP/CRF-R2 complex, primary screen, cell-based, HEK293, calcium dye fluorescence, uHTS | CRF-induced calcium fluorescence | inhibition, % at 11.8 µM | 350,000 compounds, 0.59% hits;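 active = inhibition of the ligand-induced calcium signal above about 50% at the single tested concentration, limit read from the data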
# ANO1 activ – TMEM16A chloride channel activators or potentiators, primary screen, cell-based, HTS; Anoctamin-1 (Mus musculus), Q8BHY3; HEK293 TMEM16A/YFP-H148Q/I152L, iodide quench fluorescence; hits give low values; B-score at 10 µM; 340,000 compounds, 0.3% hits; AID 623877, 2012;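 active = fluorescence-ratio B-score plate-corrected deviation score at least 3 library SD below zero, with starting fluorescence score within 5 deviations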;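 note: channel opened by trigger with iodide after compound preincubation; score built on the fluorescence ratio of max minus min over baseline; more negative score means more quench and so TMEM16A activation or potentiation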
# MPTP inh – mitochondrial permeability transition pore inhibitors, primary screen, biochemical, isolated mouse mitochondria, absorbance; Ca2+ swelling absorbance, 30 min; inhibition, % at 10 µM; 360,000 compounds, 1.4% hits;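 active = inhibition of 50% or more, scaled per plate between neutral and stimulator controls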
# TMEM16A reconf – TMEM16A chloride channel inhibitors, confirmation, cell-based, re-confirmation. HEK293 TMEM16A/YFP-H148Q, iodide quench fluorescence; ionomycin added to raise cell calcium. shares compounds with TMEM16A inh. 2,300 compounds, 39% hits. inhibition, % at 10 µM. AID 652189, 2013;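 active = mean duplicate percent inhibition, scaled so buffer wells are 0 and the reference blocker 100, over three buffer SD above buffer mean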
# HEK293 Ca mobil – calcium mobilization in TMEM16A/YFP HEK293 cells, confirmation, counter-screen for TMEM16A inhibitor project | 2,300 compounds, 2% hits | Fluo4 calcium mobilization | AID 652231, 2013 | calcium response (% of ionomycin), % at 10 µM | shares compounds with TMEM16A inh;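 active = duplicate-averaged calcium signal over 20% of the ionomycin maximum, relative to buffer baseline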;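 note: each well's signal is peak minus trough fluorescence divided by its pre-addition baseline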
# Parental YFP cnt – iodide YFP quench changes in parental YFP-HEK293, counter-screen for TMEM16A inhibitor project, cell-based; shares compounds with TMEM16A inh; ionomycin; YFP ratio F(max-min)/F0 at 10 µM; 2,300 tested, under 10 active;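 active = yellow fluorescent protein signal ratio exceeding the buffer control mean by over 5 SD of those controls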;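 note: ratio is mean of duplicate wells from kinetic YFP trace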
# ClC-1 inh – ClC-1 chloride channel inhibition, selectivity assay for TMEM16A inhibitor project, cell-based, voltage-dependent ClC-1. shares compounds with TMEM16A inh. CHO ClC-1-YFP, iodide influx fluorescence quench; iodide control reads 0, buffer control 100. ratio percent, % at 10 µM. 2,300 tested, under 10 active. AID 652236, 2013;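 active = duplicate-mean ratio percent above the mean of iodide-only control wells, which defines zero, plus 5 of their SD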;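 note: higher percent means stronger block of ClC-1 iodide influx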
# Target sequence (P35524 whole entry, looked up): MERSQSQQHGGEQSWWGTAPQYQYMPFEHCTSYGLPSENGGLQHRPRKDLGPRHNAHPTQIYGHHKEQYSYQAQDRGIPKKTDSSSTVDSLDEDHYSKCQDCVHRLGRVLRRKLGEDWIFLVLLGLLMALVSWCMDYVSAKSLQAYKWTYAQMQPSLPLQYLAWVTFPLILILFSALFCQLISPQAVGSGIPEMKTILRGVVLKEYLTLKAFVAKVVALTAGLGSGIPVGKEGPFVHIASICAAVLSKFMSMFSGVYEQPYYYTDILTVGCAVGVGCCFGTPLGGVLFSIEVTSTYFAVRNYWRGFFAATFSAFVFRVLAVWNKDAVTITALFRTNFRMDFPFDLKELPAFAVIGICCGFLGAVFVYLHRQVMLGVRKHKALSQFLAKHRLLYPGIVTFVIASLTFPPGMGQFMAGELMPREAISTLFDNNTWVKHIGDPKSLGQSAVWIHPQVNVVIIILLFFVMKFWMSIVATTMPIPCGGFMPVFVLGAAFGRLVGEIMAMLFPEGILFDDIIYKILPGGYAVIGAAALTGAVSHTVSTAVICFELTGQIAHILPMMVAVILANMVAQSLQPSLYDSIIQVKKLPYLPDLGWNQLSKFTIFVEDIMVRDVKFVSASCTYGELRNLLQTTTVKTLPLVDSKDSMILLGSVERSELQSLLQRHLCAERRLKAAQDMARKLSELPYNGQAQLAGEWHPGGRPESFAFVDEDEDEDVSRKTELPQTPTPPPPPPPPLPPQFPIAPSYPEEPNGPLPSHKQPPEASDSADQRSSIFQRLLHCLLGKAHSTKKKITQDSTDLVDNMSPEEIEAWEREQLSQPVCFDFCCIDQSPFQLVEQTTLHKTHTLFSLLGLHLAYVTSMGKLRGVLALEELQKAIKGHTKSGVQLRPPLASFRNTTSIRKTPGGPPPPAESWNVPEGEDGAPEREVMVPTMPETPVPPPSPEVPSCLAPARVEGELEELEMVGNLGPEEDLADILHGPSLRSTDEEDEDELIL
# Numbers stand for hits; i = inactive; nt = no result shown. A selection: hits, their analogues and other compounds. The true share with any hit is near 5.1%.
SMILES,CRFBP-R2 agonist,NR3A LBD binder,TMEM16A inh,CRFBP-R2 block,ANO1 activ,MPTP inh,TMEM16A reconf,HEK293 Ca mobil,Parental YFP cnt,ClC-1 inh
CC(Oc1ccc(Br)cc1)c1nc2c3ccccc3nc(=S)n2[nH]1 (configuration not stated),i,i,25,i,i,i,33%,i,i,i
CC(C)(C)NC1=CC(=O)OC12CCCCC2,i,i,i,i,i,i,i,i,i,i
CC(C)CSc1nc(N2CCOCC2)c2c(c1C#N)CC(C)(C)SC2,i,i,i,i,i,i,22%,i,i,i
CCOC(=O)c1cn(Cc2ccccc2)c(C(=O)OC(C)(C)C)c1O,62,i,100,i,i,i,32%,i,i,i
COc1cccc(NC(=O)CN(C)C(=O)c2cc3c(s2)CCCCC3)c1,i,i,nt,i,i,i,nt,nt,nt,nt
CN=c1nc(-c2ccccc2)n(-c2ccccc2)s1,i,i,25,i,i,i,i,i,i,i
COc1ccc(Cl)cc1-c1cc(C(=O)NCc2ccccc2)[nH]n1,nt,nt,nt,nt,nt,i,nt,nt,nt,nt
S=c1nccc(-c2ccc3c(c2)CCO3)[nH]1,i,i,i,i,i,i,nt,nt,nt,nt
O=C(COC(=O)Cc1c(Cl)cccc1Cl)Nc1ccccc1-c1ccccc1,i,i,25,i,i,i,i,i,i,i
CCOC(=O)c1c(NC(=O)COC(=O)CCCOc2ccc(OC)cc2)sc(C(=O)N(C)C)c1C,i,i,nt,i,i,i,nt,nt,nt,nt
Cc1ccc(NC(=O)Nc2ccc3c(c2)nc(C)n3C)cc1,i,i,i,i,i,i,nt,nt,nt,nt
N#Cc1nc(COc2cccc(Cl)c2)oc1NCc1ccco1,i,i,i,i,i,i,i,i,i,i
Cc1ccc(NS(=O)(=O)c2ccc(OCC(=O)Nc3cccc([N+](=O)[O-])c3)c(C)c2)cc1,i,25.6,25,i,i,i,i,i,i,i
C/C(O)=c1/ccc2cccc3nc(C)nc1c23,i,i,i,i,i,i,i,101.5%,i,i
CC(C)Nc1ncnc2c1ncn2[C@H]1CN(Cc2ccc3c(c2)OCO3)C[C@@H](CO)O1,nt,nt,nt,nt,nt,i,nt,nt,nt,nt
C/C(=N\NC(=O)CNC(=O)c1cccs1)c1ccc(Cl)c(Cl)c1,i,i,i,i,i,i,nt,nt,nt,nt
Cn1c(=O)n(C)c2cc(S(=O)(=O)Nc3cc(Cl)ccc3O)ccc21,i,i,i,102.7,i,i,i,i,i,i
O=C(O)c1ccc(-c2nc(-c3ccccc3)c(-c3cccs3)[nH]2)cc1,i,i,i,i,i,i,nt,nt,nt,nt
c1ccc(-c2csc(N3CCN(c4ccccn4)CC3)n2)cc1,i,i,25,i,i,i,i,i,i,i
Cc1cc(S(=O)(=O)N2CCN(Cc3ccc4c(c3)OCO4)CC2)cc(C)c1N1CCCC1=O,i,i,100,i,i,i,33.0%,i,i,i
O=C(OCCN1CCN(c2ncc(C(F)(F)F)cc2Cl)CC1)c1ccc(Cl)cc1,i,i,100,i,i,i,i,i,i,i
CSCC[C@H](NC(=O)OC(C)(C)C)C(=O)N1CCC(C(=O)NCC(=O)Nc2ccc(C)cc2)CC1,i,i,i,i,i,i,i,i,i,i
CCOC(=O)C1=C(N)OC2=C(C(=O)CC(C)(C)C2)C1c1cc(CSc2nnnn2C)cs1 (configuration not stated),i,i,i,i,i,i,nt,nt,nt,nt
c1ccc(Cn2ccc(-c3cnc(-c4ccccc4)s3)n2)cc1,i,i,100,i,i,i,45%,i,i,i
CCOC(=O)C1CCN(C(=O)c2ccc(OCC(=O)Nc3cccc(C(F)(F)F)c3)cc2)CC1,i,i,i,i,i,i,nt,nt,nt,nt
SMILES,CRFBP-R2 agonist,NR3A LBD binder,TMEM16A inh,CRFBP-R2 block,ANO1 activ,MPTP inh,TMEM16A reconf,HEK293 Ca mobil,Parental YFP cnt,ClC-1 inh
Cc1ccccc1C(=O)NNC(=S)NC(=O)COc1ccccc1,129,i,25,i,i,i,34%,80%,i,i
Cc1c(NC(=O)CSc2ccc(Cl)cc2)cccc1-c1nc2ncccc2o1,i,i,25,i,i,i,19.5%,i,i,i
CCOc1ccc(NS(=O)(=O)c2cccc(C(=O)NCC3(N(C)C)CCCCC3)c2)cc1,i,i,nt,i,i,i,nt,nt,nt,nt
Cc1nn(-c2ccccc2)c(C)c1/C=N\N1CCN(c2ccc(Cl)cc2)CC1,i,i,25,i,i,i,i,i,i,i
Cc1ccc(S(=O)(=O)Nc2nc(C)c(C(=O)Nc3ccccc3)s2)cc1,i,i,i,i,i,i,nt,nt,nt,nt
COc1cc(C)ccc1OCc1cc(C(=O)N2CCN(C3CCCCC3)CC2)no1,i,i,i,i,i,i,nt,nt,nt,nt
COc1ccc(C2C=CC(=O)CC2)c(OC)c1 (configuration not stated),nt,nt,nt,nt,nt,i,nt,nt,nt,nt
COc1ccc2cc([C@H](C)C(=O)N(C)Cc3ccccc3N3CCCC3)ccc2c1,i,i,i,i,i,i,22%,i,i,i
O=C(CSc1nc2ccccc2c(=O)n1-c1ccc(F)cc1F)NC1CCS(=O)(=O)C1 (configuration not stated),i,nt,nt,i,nt,i,nt,nt,nt,nt
O=C(Nc1ccccn1)c1ccc(Br)c(S(=O)(=O)N2CCCC2)c1,i,i,i,i,i,i,nt,nt,nt,nt
CC1CN(S(=O)(=O)c2cccc(C(=O)OCC(=O)c3cccs3)c2)CC(C)O1 (configuration not stated),i,i,i,i,i,i,i,i,i,i
COc1cc(/C=N/N2C(=O)CSC2=S)ccc1O,i,i,i,i,i,i,nt,nt,nt,nt
